Test results as given in PubChem BioAssay AID1903 (Southern Research Specialized Biocontainment Screening …, 2009).
Where “and” joins values, the source holds several entries; their conditions need not be identical. Equal entries are not always repeated. Among all 310,000 compounds or so, about 1,200 (0.39%) were called active. Only a sample is shown. Measured potencies and affinities stand elsewhere. Values without a mark were called inactive. The rule behind the calls is not given here.

target: Large T antigen (Simian virus 40) (UniProt P03070); assay: TAg ATPase/helicase activity blockers – biochemical (AID 1903); settings: SV40 large T antigen ATPase/helicase inhibition assay; at 20 µM; active compounds read high
Sequence (P03070 whole entry, looked up): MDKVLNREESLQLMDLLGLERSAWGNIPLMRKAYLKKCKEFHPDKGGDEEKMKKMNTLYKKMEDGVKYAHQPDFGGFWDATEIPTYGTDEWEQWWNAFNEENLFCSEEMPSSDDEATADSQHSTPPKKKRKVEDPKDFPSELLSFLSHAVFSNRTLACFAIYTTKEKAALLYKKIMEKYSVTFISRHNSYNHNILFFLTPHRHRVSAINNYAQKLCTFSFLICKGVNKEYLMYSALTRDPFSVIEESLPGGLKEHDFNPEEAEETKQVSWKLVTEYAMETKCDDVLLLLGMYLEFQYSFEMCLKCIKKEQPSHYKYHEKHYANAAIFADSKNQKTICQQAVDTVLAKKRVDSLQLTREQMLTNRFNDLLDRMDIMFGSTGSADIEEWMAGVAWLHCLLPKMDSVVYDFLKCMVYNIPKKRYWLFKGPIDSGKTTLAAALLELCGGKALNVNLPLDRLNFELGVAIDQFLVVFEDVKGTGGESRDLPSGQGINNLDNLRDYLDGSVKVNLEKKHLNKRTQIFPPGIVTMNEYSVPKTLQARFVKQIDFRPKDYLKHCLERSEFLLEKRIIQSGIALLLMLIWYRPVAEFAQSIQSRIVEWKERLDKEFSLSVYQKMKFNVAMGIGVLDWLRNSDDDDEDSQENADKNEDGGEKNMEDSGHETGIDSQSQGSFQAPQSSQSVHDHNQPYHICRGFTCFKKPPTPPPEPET

Row | Compound | inhibition
1 | Cc1ccc(N(C(=O)CNC(=O)c2ccco2)C(C(=O)NCC2CCCO2)c2ccccc2)c(C)c1 (stereo not drawn) | 18.4%
2 | CCN(CC)S(=O)(=O)c1ccc(Nc2nc3ccccc3n3nnnc23)cc1 | -2.08%
3 | N#CC1=C(S)N(c2ccccc2)C(c2ccc(-c3cc(Cl)ccc3Cl)o2)NC1=O (stereo not drawn) | 33.3%
4 | N#CC1=C(S)N(c2ccccc2)C(c2ccc(-c3cccc(Cl)c3)o2)NC1=O (stereo not drawn) | 34.4%
5 | Cc1cccc(N(CC(=O)N2CCCC2)S(C)(=O)=O)c1 | 7.43%
6 | CSc1ccccc1NC(=O)CN(C)Cc1cccc(Cl)c1 | 8.82%
7 | COc1ccc(N/C(C)=C/C(=O)c2ccccc2)cc1 | 9.38%
8 | COc1ccc(C(=O)/C=C(\C)Nc2ccc3c(c2)OCO3)cc1 | 5.13%
9 | CCCc1nc(C(C)(C)O)c(C(=O)O)n1Cc1ccc(-c2ccccc2-c2nn[nH]n2)cc1 | -1.62% and 6.85%
10 | Cc1c(/C=N/NC(=O)c2cccs2)c2ccccc2n1Cc1ccccc1Cl | 14.4%
11 | CN(Cc1ccccc1F)C(=O)c1sccc1-c1ccccc1 | 20%
12 | CCOC(=O)Cc1csc(NC(=O)NC2(C(F)(F)F)Oc3ccccc3O2)n1 | 31.1%
13 | CC(C)CNC(=O)NC1(C(F)(F)F)Oc2ccccc2O1 | 3.66%
14 | O=C(Nc1ccc2c(c1)CCCN2C(=O)c1cccs1)c1c(F)cccc1Cl | 13.1%
15 | Cc1c2ccccc2cc[n+]1CCCS(=O)(=O)[O-] | 7.97%
16 | CCC(=S)/C=C1\Sc2ccc3ccccc3c2N1CCCS(=O)(=O)O | 18.3%
17 | COC(=O)[C@@H](NC(=O)NCc1ccccc1F)C(C)C | -2.59%
18 | COc1ccc(C(=O)N2CCN(S(=O)(=O)c3cc(Cl)ccc3OC)CC2)cc1 | 5.04%
19 | Cc1nn(C)c(C)c1NC(=O)CSc1nc(-c2ccccc2Cl)nc2c1cnn2-c1ccccc1 | 8.57%
20 | COc1cc(/C=N/NC(=O)/C(=C/c2ccccc2)CCO)ccc1O | 29.2%
21 | COc1ccc(/C=N/NC(=O)/C(=C/c2ccccc2)CCO)cc1 | 2.79%
22 | O=C(COc1ccc(N2CC(C(=O)O)CC2=O)cc1)Nc1cccc(C(F)(F)F)c1 (stereo not drawn) | -0.75%
23 | CCOc1cc(/C=N/NC(=O)C(=O)N2CCCC2)ccc1O | 29.3%
24 | COc1cc(/C=N\NC(=O)CNC(=O)C(c2ccccc2)c2ccccc2)ccc1O | 33.5%

Row | Compound | inhibition
25 | COc1ccc(/C=N/NC(=O)CCc2n[nH]c(=O)[nH]c2=O)cc1OC | 9.55%
26 | CCOc1cc(/C=N/NC(=O)COc2nc(C)cc(COC)c2C#N)ccc1O | 25.5%
27 | COc1ccc(/C=N/NC(=O)CNc2n[nH]c(=O)[nH]c2=O)cc1OC | 0.71%
28 | COc1ccc(/C=N/NC(=O)CCc2ccccc2)cc1O | 29.5%
29 | Cc1cccc(N2CCN(S(=O)(=O)c3ccc4c(c3)CC(C)N4C(=O)C3CC3)CC2)c1C (stereo not drawn) | 4.4%
30 | Cc1cc(OCC(=O)NC2CC2)c2c(C)c(C)c(=O)oc2c1 | 20.6%
31 | O=C(CN1CCOCC1)Nc1cccc(C(F)(F)F)c1 | 16.1%
32 | COc1cc(Cl)c(C)cc1NC(=O)CCCn1c(=O)oc2ccccc21 | 4.1%
33 | O=C(CN1CCOCC1)NNC(=S)Nc1ccccc1 | 4.41%
34 | CN(CC(=O)Nc1cccc(F)c1)C(=O)c1cccc(S(=O)(=O)N2CCN(c3ccccc3)CC2)c1 | 6.82%
35 | O=[N+]([O-])C1=C(Nc2cccc3ccccc23)CS(=O)(=O)C1 | 0.61%
36 | Cc1ccc(NC2=C([N+](=O)[O-])CS(=O)(=O)C2)cc1 | 2.4%
37 | O=C1N/C(=C/c2ccc(N3CCOCC3)cc2)C(=O)N1Cc1ccc(F)cc1 | 3.08%
38 | Cc1ccc(/C=C2/NC(=O)N(Cc3ccc(Br)cc3)C2=O)o1 | 9.48%
39 | Cc1ccc(/C=C2/NC(=O)N(Cc3ccccc3)C2=O)o1 | 9.41%
40 | O=C1/C(=C\c2cccnc2)SC(=S)N1c1ccc(F)cc1 | 9.19%
41 | COc1ccc(CN2C(=O)c3ccccc3C2=O)cc1 | 5.14%
42 | COC(=O)C1=C(C)N(Cc2ccc(OC)cc2)C(=O)/C1=C\c1ccco1 | 10.5%
43 | O=C1N/C(=C\c2ccsc2)C(=O)N1Cc1ccc(F)cc1 | 5.82%
44 | O=C1/C(=C/c2cccnc2)SC(=S)N1c1ccc(F)cc1 | 21.6%
45 | COc1cccc(C(=O)COc2ccc(NC(=O)c3cccs3)cc2)c1 | -1.46%
46 | Cc1nn(-c2ccccc2)c(N)c1N=Nc1ccc(Cl)cc1 | 5.29%
47 | CC(=O)NCCCc1nc2ccccc2n1Cc1cc(C)ccc1C | 2.29%
48 | O=C(CN1C(=O)S/C(=C\c2cccs2)C1=O)Nc1ccc(C(=O)O)c(O)c1 | 13.4%

Row | Compound | inhibition
49 | O=C(CCCN1C(=O)/C(=C\c2ccco2)SC1=S)Nc1ccc(O)cc1C(=O)O | 83.1%
50 | O=C(CCCN1C(=O)/C(=C/c2ccccc2)SC1=S)Nc1ccc(C(=O)O)c(O)c1 | 11.4%
51 | O=C(CN1C(=O)/C(=C/c2ccccc2Cl)SC1=S)NC1CCS(=O)(=O)C1 (stereo not drawn) | 14.6%
52 | O=C(CN1C(=O)/C(=C/c2ccccc2)SC1=S)NC1CCS(=O)(=O)C1 (stereo not drawn) | 15.6%
53 | O=C(CCCN1C(=O)/C(=C\c2ccccc2)SC1=S)Nc1ccc(O)cc1C(=O)O | 11.7%
54 | COc1ccccc1/C=C1\SC(=S)N(CCC(=O)Nc2ccc(C(=O)O)c(O)c2)C1=O | 22.1%
55 | O=C(CCN1C(=O)/C(=C/c2cccs2)SC1=S)Nc1ccc(C(=O)O)c(O)c1 | 35%
56 | COC(=O)COc1ccc2occ(C(C)=O)c2c1 | -0.85%
57 | COC(=O)c1[nH]c2ccc(F)cc2c1NC(=O)Nc1ccc(OC)cc1 | 11.4%
58 | CN1CCN(C(=O)CSc2nnc(COc3ccccc3)o2)CC1 | 6.15%
59 | Cc1ccc2oc3nc(C)c(C(=O)Nc4cccc(C(F)(F)F)c4)cc3c(=O)c2c1 | 2.24%
60 | Clc1ccc(/C=N/N2CCCCC2)cc1 | 5.46%
61 | Cc1cc(NC(=O)C(=O)c2c(C)[nH]c3ccccc23)no1 | 3.99%
62 | CCOc1ccc2nc(NC(=O)CC3Oc4ccccc4NC3=O)sc2c1 (stereo not drawn) | 7.51%
63 | O=C(COC(=O)c1ccccc1SCC(=O)N1CCCC1)NC1CCCCC1 | 7.38%
64 | CC1(C)CC(=O)C/C(=N/NC(=O)COc2ccc3ccccc3c2Br)C1 | 8.99%
65 | C/C(CC(=O)Nc1ccc2c(c1)OCCO2)=N\NC(=O)Cc1ccccc1 | 9.69%
66 | CC(C(=O)Nc1ccc(O)cc1C(=O)O)N1C(=O)/C(=C\c2cccs2)SC1=S (stereo not drawn) | 38.1%
67 | O=C(CCCN1C(=O)/C(=C/c2cccs2)SC1=S)Nc1ccc(O)c(C(=O)O)c1 | 29.5%
68 | CCN(C(=O)C(C)N1C(=O)/C(=C/c2ccco2)SC1=S)C1CCS(=O)(=O)C1 (stereo not drawn) | 33.8%
69 | O=C(CCCN1C(=O)/C(=C\c2ccco2)SC1=S)Nc1ccc2ccccc2c1 | 18.2%
70 | Cc1ccc2nc(N3CCN(c4ccccc4)CC3)c(C=O)c(=O)n2c1 | 3.59%
71 | CCn1cc(S(=O)(=O)CC(=O)N2CCc3ccccc32)c2ccccc21 | 16.3%
72 | COCC(C)n1c(SCc2nc(N)nc(Nc3ccccc3C)n2)nc2ccccc2c1=O (stereo not drawn) | 23%

Row | Compound | inhibition
73 | COc1cccc(NCc2ccc([N+](=O)[O-])s2)c1 | 20.9%
74 | COc1cccc(/C=C2\C(=O)N(c3cccc(C)c3)C(=O)c3ccccc32)c1 | 11%
75 | COc1cccc(N2C(=O)/C(=C\c3cccs3)NC2=S)c1 | 24%
76 | COc1cccc(/C=C2/C(=O)NN(c3ccccc3)C2=O)c1 | 26.6%
77 | COc1ccc(NC(=O)CCNC(=O)c2ccco2)cc1OC | 0.95%
78 | O=C(O)C1CCCN1C(=O)Nc1ccccc1 (stereo not drawn) | 4.07%
79 | CN1CCN(CC(=O)O)CC1 | 17.9%
80 | COc1ccc2c(c1)[nH]c1c(=O)n(CCC3=CCCCC3)cnc12 | 9.61%
81 | CCOC(=O)N1CCC(Nc2ccc(N3C(=O)C4CCCCC4C3=O)cc2[N+](=O)[O-])CC1 (stereo not drawn) | 10.6%
82 | COc1ccc(C(=O)CCc2ccccc2)c(O)c1 | 7.01%
83 | COC(=O)CCc1ccc(O)cc1 | 4.8%
84 | Cc1ccsc1CNC(=O)c1c(-c2ccccc2)noc1C | 2.94%
85 | O=C1CNC(=S)N1CCCc1ccccc1 | 5.18%
86 | O=C1CNC(=S)N1CCc1ccc(Cl)cc1 | 6.29%
87 | COc1ccc(-c2cc(C(F)(F)F)nc(SCC(=O)NCCCN3CCOCC3)n2)cc1 | 9.25%
88 | CN1C(=O)NC(c2ccc(O)cc2)C2=C1CN(c1ccccc1)C2=O (stereo not drawn) | 6.82%
89 | Cc1ccc(N2CC3=C(C2=O)C(c2ccccc2)NC(=O)N3C)cc1 (stereo not drawn) | 5.38%
90 | CN1CCc2c(sc3c2c(=O)n(-c2ccccc2)c2n[nH]c(=S)n32)C1 | 25.6%
91 | Cc1nnc2n(Cc3ccccc3)c(=O)c3c4c(sc3n12)COC(C(C)C)C4 (stereo not drawn) | 7.22%
92 | Cc1nnc2n(-c3ccccc3)c(=O)c3c4c(sc3n12)COC(C(C)C)C4 (stereo not drawn) | 5.27%
93 | CSc1nnc2n(-c3ccc(C)cc3)c(=O)c3c4c(sc3n12)COC(C(C)C)C4 (stereo not drawn) | 10.7%
